The source made the active and inactive calls. Where a call stands in place of a potency, no number is given. Calls follow the shape of the full dose curve.

Consider 40 compounds from PubChem BioAssay (Tox21).

Chain of Acetylcholinesterase (Homo sapiens) (P22303 whole entry, looked up): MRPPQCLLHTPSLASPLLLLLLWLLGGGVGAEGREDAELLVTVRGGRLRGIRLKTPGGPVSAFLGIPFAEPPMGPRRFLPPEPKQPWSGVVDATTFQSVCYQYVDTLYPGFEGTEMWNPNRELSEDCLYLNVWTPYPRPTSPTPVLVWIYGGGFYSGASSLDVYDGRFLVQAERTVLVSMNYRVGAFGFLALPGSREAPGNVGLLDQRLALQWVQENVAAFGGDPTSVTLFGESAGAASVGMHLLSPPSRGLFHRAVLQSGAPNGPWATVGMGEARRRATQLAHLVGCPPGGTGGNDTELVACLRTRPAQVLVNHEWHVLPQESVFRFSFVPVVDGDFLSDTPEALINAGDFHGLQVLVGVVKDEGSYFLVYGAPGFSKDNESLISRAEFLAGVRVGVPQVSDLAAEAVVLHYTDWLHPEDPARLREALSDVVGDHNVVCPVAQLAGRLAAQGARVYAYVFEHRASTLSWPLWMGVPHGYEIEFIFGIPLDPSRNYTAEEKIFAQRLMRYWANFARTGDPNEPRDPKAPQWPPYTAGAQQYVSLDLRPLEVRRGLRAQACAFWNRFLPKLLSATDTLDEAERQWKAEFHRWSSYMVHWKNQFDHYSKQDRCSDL

For this test, the target named is Acetylcholinesterase (Homo sapiens) (UniProt P22303). Briefly: Acetylcholinesterase (AChE) small molecule antagonists: enzyme-based qHTS assay with human liver microsomes (AID 1347399). Also: nearly all actives have a fitted effect of over 60% in size. The conditions noted are these: Potency: qHTS inhibition; outcome: qHTS inhibition; series mostly up to 115 µM. The gist of the method:
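Recombinant human AChE (50 mU/mL in the enzyme mix) and human liver microsomes (0.25 mg/mL final) were preincubated with compound and NADPH (0.25 mg/mL final) for 30 min at 37 C. Acetylthiocholine/DTNB was then added; thiocholine was read colorimetrically after 10 min at room temperature.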
As to `C#C[C@]1(O)CC[C@H]2[C@@H]3CCC4=Cc5oncc5C[C@]4(C)[C@H]3CC[C@@]21C`, the Potency entry was “inactive”.
On the same count and under the same terms, in the case of `CC(=O)Nc1ccc(/C=N/NC(N)=S)cc1` it was “inactive”; in that of `CC(C)=CCCC(C)CCO` (stereo not given), “inactive”; in that of `CC(C)(CCC(=O)O)C(=O)O`, “inactive”.
`CCCCOC(=O)CCS`: the Potency entry is “inactive”.
For the compound `O=C(O)Cc1cccc(-c2cc(CCCCCCc3ccc(O[C@H]4O[C@H](CO)[C@@H](O)[C@H](O)[C@@H]4O)c(-c4cccc(CC(=O)O)c4)c3)ccc2O[C@H]2O[C@H](CO)[C@@H](O)[C@H](O)[C@@H]2O)c1`, the activity change, negative = inhibition was -1.17% [at 0.435 µM] (inactive).
On to `Cc1cc(O)c(Cl)cc1C`, for which the Potency entry is “inactive”.
Take `O=C(O)CN(CCN(CC(=O)O)CC(=O)O)CCN(CC(=O)O)CC(=O)O`: the activity change, negative = inhibition was 0% [at 23.6 µM] (inactive).
Consider `CCOC(=O)C(O)c1ccccc1` (stereo not given), for which the Potency result is “inactive”.
As to `NCCNC(=O)c1ccc(Cl)cn1`, the Potency result was “inactive”.
Take `CCn1c2ccccc2c2cc([N+](=O)[O-])ccc21`: the Potency entry was “inactive”.
The same measure, in the same setting: in the case of `COC(=O)C1CCC(C(=O)OC)CC1` (stereo not given) it was “inactive”; in that of `O=C1NCN(c2ccccc2)C12CCN(CCCC(c1ccc(F)cc1)c1ccc(F)cc1)CC2`, “inactive”; in that of `COc1ccc(S(=O)(=O)N2C(=O)[C@@](c3ccccc3OC)(N3C[C@H](O)C[C@H]3C(=O)N(C)C)c3cc(Cl)ccc32)c(OC)c1`, “inactive”.
Same read-out and setting: the value for `CN(C)CCOC(C)(c1ccccc1)c1ccccn1` (stereo not given) was “inactive”.
On the same count and under the same terms, the value for `CCCCCCCCCC=O` was “inactive”; that for `CC1=CC[C@H](C(C)C)C=C1` was “inactive”; that for `O=S(=O)(O)c1cccc(S(=O)(=O)O)c1` was “inactive”.
In the case of `Nc1cc(S(=O)(=O)O)ccc1S(=O)(=O)O`, the Potency result was “inactive”.
Still for that read-out and setting: the value for `CC(C)(Oc1ccc(Cl)cc1)C(=O)OCCCOC(=O)C(C)(C)Oc1ccc(Cl)cc1` was “inactive”; that for `O=C1CC(c2ccc(Cl)cc2)CC(=O)N1` was “inactive”.
Still for that read-out and setting: in the case of `COC(=O)c1c(Cl)c(Cl)c(C(=O)OC)c(Cl)c1Cl` it was “inactive”; in that of `C[C@]12CC[C@H]3[C@@H](CCC4=CC(=O)CC[C@@]43C)[C@@H]1CC[C@@H]2C(=O)CO`, “inactive”.
Same read-out and setting: in the case of `c1ccc(CNc2ncnc3c2ncn3C2CCCCO2)cc1` (stereo not given) it was “inactive”; in that of `C=CCOCC(CO)(COCC=C)COCC=C`, “inactive”.
Consider `CC(=O)NCCO`, for which the Potency result was “inactive”.
Still for that read-out and setting: the value for `Oc1ccc(OCc2ccccc2)cc1` was “inactive”; that for `CC(C)(CO)CO` was “inactive”; that for `N[C@@H](Cc1c[nH]c2ccc(O)cc12)C(=O)O` was “inactive”.
Consider `CC(C)OCC1CO1` (stereo not given), for which the Potency entry was “inactive”.
Take `CCCCC(CC)C(=O)OCCOCCOCCOCCOC(=O)C(CC)CCCC` (stereo not given): the Potency result is “inactive”.
The same measure, in the same setting: the value for `CCN(CC)C(=O)C1CN2CCc3cc(OC)c(OC)cc3C2CC1OC(C)=O` (stereo not given) was “inactive”.
On the same count and under the same terms, the value for `CC(C)N1C(=O)c2ccccc2C1=O` was “inactive”.
Same read-out and setting: the value for `O=C1OC2(c3ccc(O)cc3Oc3cc(O)ccc32)c2ccc(N=C=S)cc21` was “inactive”; that for `CCC(=O)c1ccc(O)cc1` was “inactive”.
As to `CCCOCCO`, the Potency result is “inactive”.
Take `CCOC(=O)c1cc(=O)c2c(OCC(COc3cccc4oc(C(=O)OCC)cc(=O)c34)OC(=O)[C@@H](N)CCCCN)cccc2o1`: the Potency entry is “inactive”.
`O=C=NC1CCC(CC2CCC(N=C=O)CC2)CC1` (stereo not given): the Potency entry was “inactive”.
As to `Cc1cc(C)n(CO)n1`, the Potency result was “inactive”.
As for `O=C(O)CCC(=O)OC[C@@H](NC(=O)C(Cl)Cl)[C@H](O)c1ccc([N+](=O)[O-])cc1`, the Potency result is “inactive”.
